# Reference: the supplement of paper PMC11732987, “Enantioselective OTUD7B fragment discovery through chemoproteomics screening and high-throughput optimisation” (Communications Chemistry, 2025)
# Unmarked numbers belong to inactive results.
# Columns and labels:
# Test in all cases: log2 ratio of Biotin-Ahx-Ub-VS probe labelling (fragment/DMSO); higher = less target engagement (more negative = stronger competition), active = hit call of the paper (q ≤ 0.05, log2 ratio ≤ -1)
# Conditions in all cases: compound concentration: 200 uM; treatment time: 3 h
# ALG13 = biological target: T1, ALG13 (UniProt Q9NP73)
# T1 sequence (whole entry): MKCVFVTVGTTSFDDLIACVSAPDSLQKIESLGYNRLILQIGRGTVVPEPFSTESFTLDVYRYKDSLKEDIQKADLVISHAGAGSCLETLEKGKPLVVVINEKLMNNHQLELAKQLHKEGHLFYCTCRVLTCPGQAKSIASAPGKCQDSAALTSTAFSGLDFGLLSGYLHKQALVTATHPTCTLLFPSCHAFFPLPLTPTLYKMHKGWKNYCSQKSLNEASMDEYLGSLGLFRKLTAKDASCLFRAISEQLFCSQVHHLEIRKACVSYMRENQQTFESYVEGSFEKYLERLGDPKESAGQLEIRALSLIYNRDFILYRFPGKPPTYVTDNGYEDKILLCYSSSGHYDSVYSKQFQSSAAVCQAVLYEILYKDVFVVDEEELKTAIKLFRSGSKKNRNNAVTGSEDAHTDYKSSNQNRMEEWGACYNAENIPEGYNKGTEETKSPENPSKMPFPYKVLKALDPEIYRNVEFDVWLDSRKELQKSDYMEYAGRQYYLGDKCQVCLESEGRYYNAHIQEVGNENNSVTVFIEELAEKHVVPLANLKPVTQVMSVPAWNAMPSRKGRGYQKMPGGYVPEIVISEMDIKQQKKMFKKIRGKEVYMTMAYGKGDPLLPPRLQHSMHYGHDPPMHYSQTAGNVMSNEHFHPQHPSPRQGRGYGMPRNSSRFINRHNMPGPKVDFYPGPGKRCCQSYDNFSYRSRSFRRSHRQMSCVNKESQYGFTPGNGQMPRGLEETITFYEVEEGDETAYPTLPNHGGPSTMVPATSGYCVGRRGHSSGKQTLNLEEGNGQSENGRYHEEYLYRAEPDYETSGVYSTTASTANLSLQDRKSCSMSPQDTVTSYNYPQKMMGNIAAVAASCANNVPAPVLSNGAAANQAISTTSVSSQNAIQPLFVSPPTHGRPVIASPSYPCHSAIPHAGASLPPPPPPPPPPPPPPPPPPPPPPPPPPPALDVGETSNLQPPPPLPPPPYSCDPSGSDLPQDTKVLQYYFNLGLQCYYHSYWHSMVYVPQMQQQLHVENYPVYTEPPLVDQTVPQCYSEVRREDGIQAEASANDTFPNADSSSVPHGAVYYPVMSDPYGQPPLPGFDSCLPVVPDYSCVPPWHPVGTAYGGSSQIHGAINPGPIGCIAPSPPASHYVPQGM
# Outline: (§1)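 Fragment (200 µM) or vehicle was incubated for 3 h with triplicate HEK293T lysate samples of 495 µg, which were then treated with Biotin-Ahx-Ub-VS at 0.5 µM final for 1 h. Labelled DUBs were enriched on NeutrAvidin, digested with LysC and trypsin, and analysed by diaPASEF LC-MS/MS. Values are average log2 fragment/vehicle ratios from an unpaired t-test on global-median-normalised Spectronaut label-free quantities, using proteins with ≥2 unique peptides.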
# ATXN3 = ATXN3 (UniProt P54252)
# ATXN3, sequence (P54252 whole entry): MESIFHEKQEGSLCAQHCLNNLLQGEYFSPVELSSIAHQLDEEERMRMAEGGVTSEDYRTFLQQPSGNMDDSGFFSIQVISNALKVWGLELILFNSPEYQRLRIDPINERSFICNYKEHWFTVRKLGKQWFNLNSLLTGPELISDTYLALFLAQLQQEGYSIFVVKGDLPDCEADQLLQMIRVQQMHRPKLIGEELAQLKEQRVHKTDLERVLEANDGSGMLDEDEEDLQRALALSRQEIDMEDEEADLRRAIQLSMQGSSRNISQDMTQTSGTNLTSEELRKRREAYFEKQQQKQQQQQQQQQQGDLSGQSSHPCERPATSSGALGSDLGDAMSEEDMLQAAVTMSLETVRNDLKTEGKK
# Outline: as §1
# BAP1 = biological target: T2, BAP1 (UniProt Q92560)
# T2 sequence (whole entry): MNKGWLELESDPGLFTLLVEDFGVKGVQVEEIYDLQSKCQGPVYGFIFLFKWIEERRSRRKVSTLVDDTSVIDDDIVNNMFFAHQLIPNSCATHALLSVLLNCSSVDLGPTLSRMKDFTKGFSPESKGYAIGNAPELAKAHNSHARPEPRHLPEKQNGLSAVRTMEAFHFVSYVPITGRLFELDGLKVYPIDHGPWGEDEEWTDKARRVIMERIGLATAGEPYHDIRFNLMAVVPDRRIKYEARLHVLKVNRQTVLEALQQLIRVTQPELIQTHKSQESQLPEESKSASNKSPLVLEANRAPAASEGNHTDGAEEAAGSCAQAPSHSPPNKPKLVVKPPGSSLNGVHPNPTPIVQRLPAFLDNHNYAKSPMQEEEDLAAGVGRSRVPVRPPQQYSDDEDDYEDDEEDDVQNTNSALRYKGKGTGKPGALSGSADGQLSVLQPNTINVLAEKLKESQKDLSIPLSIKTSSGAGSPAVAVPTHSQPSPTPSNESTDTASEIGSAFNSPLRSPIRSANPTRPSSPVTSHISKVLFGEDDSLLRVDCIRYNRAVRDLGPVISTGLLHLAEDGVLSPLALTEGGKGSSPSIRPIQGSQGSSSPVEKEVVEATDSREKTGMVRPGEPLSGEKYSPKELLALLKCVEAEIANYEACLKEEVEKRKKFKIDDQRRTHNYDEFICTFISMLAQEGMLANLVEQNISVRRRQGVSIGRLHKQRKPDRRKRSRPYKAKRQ
# Outline: as §1
# EIF3F = EIF3F (UniProt O00303)
# EIF3F, sequence (O00303 whole entry): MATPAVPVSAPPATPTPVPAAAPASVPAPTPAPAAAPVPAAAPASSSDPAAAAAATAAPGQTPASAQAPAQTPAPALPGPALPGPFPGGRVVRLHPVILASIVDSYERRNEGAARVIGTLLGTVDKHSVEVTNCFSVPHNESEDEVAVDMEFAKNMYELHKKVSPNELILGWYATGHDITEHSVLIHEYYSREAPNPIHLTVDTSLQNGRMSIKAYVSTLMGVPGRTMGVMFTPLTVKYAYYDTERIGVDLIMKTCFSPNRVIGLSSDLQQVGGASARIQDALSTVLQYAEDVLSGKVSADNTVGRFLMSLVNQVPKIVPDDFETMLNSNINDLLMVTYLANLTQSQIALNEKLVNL
# Outline: as §1
# EIF3H = EIF3H (UniProt O15372)
# EIF3H, sequence (O15372 whole entry): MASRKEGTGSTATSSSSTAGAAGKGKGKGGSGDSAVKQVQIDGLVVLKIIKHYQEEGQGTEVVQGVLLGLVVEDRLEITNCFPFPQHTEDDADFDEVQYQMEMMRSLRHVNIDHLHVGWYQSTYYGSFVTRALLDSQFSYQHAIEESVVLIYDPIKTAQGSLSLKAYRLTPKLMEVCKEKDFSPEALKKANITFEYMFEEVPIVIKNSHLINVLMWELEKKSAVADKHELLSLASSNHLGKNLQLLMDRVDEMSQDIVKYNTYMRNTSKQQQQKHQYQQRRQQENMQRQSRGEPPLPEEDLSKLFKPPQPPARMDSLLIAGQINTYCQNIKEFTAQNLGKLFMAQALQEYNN
# Outline: as §1
# FAM105A = biological target: T3, FAM105A (UniProt Q9NUU6)
# T3 sequence (whole entry): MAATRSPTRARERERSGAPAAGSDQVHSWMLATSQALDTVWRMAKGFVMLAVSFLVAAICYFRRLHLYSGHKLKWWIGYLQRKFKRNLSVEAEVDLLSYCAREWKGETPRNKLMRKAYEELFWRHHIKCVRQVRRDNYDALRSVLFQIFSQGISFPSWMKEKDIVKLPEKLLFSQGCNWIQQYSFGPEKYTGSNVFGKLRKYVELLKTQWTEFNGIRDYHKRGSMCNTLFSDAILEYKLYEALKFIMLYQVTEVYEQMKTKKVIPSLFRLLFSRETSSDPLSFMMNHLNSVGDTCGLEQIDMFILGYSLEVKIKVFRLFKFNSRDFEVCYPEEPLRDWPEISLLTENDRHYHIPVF
# Outline: as §1
# OTUB1 = OTUB1 (UniProt Q96FW1)
# OTUB1, sequence (Q96FW1 whole entry): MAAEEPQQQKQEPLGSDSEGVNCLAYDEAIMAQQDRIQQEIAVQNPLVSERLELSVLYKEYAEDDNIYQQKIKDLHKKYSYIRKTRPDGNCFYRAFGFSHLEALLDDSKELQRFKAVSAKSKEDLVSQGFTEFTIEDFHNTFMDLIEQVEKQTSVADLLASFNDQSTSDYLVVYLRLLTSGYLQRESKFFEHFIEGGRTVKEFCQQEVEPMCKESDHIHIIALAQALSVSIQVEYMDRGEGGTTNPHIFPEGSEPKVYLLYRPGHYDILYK
# Outline: as §1
# OTUD4 = biological target: T4, OTUD4 (UniProt Q01804)
# T4 sequence (whole entry): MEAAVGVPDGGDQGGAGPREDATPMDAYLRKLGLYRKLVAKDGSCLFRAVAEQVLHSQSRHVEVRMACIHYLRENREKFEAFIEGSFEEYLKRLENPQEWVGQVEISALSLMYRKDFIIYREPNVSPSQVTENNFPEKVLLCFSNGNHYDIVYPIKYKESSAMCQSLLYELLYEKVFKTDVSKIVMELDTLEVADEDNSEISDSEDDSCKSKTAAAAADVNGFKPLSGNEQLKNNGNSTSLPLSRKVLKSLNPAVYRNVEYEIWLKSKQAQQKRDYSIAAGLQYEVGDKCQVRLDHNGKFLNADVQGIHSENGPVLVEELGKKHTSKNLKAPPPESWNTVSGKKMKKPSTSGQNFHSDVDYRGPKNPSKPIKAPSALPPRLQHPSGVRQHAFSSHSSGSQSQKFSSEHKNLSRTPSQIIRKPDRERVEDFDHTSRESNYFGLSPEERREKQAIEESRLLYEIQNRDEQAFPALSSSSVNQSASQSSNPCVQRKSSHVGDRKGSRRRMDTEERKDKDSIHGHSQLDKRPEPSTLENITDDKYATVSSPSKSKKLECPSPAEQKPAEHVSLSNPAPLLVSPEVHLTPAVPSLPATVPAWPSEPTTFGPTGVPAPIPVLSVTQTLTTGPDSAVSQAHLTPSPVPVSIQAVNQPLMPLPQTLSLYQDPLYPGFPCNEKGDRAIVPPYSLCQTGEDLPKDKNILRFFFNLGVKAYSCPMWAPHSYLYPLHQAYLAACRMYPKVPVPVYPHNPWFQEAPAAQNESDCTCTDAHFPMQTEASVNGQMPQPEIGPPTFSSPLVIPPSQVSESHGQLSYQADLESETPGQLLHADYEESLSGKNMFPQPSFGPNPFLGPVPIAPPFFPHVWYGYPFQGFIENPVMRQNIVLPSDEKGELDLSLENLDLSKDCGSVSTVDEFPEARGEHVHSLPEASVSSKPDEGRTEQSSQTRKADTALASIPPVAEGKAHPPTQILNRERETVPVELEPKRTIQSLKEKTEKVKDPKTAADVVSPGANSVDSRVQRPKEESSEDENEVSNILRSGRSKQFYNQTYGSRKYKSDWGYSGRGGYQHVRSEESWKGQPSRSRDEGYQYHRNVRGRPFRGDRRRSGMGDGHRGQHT
# Outline: as §1
# OTUD5 = biological target: T5, OTUD5 (UniProt Q96G74)
# T5 sequence (whole entry): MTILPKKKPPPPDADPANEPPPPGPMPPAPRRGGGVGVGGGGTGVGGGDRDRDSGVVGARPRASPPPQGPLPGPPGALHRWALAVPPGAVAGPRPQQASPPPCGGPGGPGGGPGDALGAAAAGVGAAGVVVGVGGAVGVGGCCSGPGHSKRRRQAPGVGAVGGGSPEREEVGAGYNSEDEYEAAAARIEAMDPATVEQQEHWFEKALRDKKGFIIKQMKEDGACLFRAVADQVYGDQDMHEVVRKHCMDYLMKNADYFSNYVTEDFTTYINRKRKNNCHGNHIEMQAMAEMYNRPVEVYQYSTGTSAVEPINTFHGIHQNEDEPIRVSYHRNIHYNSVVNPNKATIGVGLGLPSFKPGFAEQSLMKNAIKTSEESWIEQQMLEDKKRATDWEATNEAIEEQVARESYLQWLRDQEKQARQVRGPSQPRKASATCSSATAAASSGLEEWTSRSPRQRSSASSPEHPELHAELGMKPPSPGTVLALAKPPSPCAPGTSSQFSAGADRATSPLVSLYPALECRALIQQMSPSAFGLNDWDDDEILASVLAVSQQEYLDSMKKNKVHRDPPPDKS
# Outline: as §1
smiles,measurement,setting,value
O=C(CCl)Nc1ccc(F)cc1Cl,log2 ratio of Biotin-Ahx-Ub-VS probe labelling,ALG13,-0.23
same,log2 ratio of Biotin-Ahx-Ub-VS probe labelling,ATXN3,-0.598
same,log2 ratio of Biotin-Ahx-Ub-VS probe labelling,BAP1,-3.7 (active)
same,log2 ratio of Biotin-Ahx-Ub-VS probe labelling,EIF3F,-0.37
same,log2 ratio of Biotin-Ahx-Ub-VS probe labelling,EIF3H,0.131
same,log2 ratio of Biotin-Ahx-Ub-VS probe labelling,FAM105A,0.0383
same,log2 ratio of Biotin-Ahx-Ub-VS probe labelling,OTUB1,-0.452
same,log2 ratio of Biotin-Ahx-Ub-VS probe labelling,OTUD4,-0.578
same,log2 ratio of Biotin-Ahx-Ub-VS probe labelling,OTUD5,-0.8
